# Data taken from PubChem BioAssay AID651692 (Broad Institute, 2012).
# Results with a measured potency or affinity are listed apart. Activity calls are given as the source filed them.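 The calls were made as follows: active = fitted half-maximal concentration for loss of cell signal no higher than twice the top valid tested concentration; inconclusive = flat curve at 30 to 70% inhibition, or poor fit; inactive = flat within 30%, signal rise, or potency above limit.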
# Test: cytotoxicity toward MDA-MB-231 breast cancer cells – cell-based, CellTiter-Glo luminescence, cherry-pick, cytotoxicity control for RAD54 inhibitor project, dose response (AID 651692);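 also: more negative values mean stronger loss of viable cell signal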
# Conditions: MDA-MB-231 viability, 24 h; series mostly up to 26 µM
row,SMILES,outcome
1,CN1CCN(c2ccc(N)cc2)CC1,inactive
2,CN1CCN(c2cc(N3CCNCC3)ccc2[N+](=O)[O-])CC1,inactive
3,Nc1ccnn1C1CCNCC1,inactive
4,Nc1ccc(C2(c3ccc(N)cc3)CN3CCC2CC3)cc1,inactive
5,CN1CCC(N(C)c2nc(-c3ccccc3)nc3ccccc23)CC1,inactive
6,O=C(NC1CN2CCC1CC2)c1cc(Cl)c([N+](=O)[O-])c2nc[nH]c12 (stereo not drawn),inactive
7,Nc1ccc(CCN2CCCC2)cc1,inactive
8,CC(Cc1ccccc1)NCC(=O)Nc1cc(N(C)C)nc2ccccc12 (stereo not drawn),inactive
9,COc1ccc2c(c1)[nH]c1c(C)nccc12,inactive
10,Cc1ccc(-c2nc(N(C)C3CCN(C)CC3)c3ccccc3n2)cc1,inactive
11,CCNCCNc1ccc([N+](=O)[O-])c2cccnc12,inactive
12,CCN1CCN(c2ccc(N)c(C)c2)CC1,inactive
13,Cc1nccc2c1[nH]c1ccccc12,inactive
